Assay outcomes (PubChem BioAssay)
A selection: hits, their analogues and other compounds. The true share with any hit is near 21%.
FBPA Giardia inh – blocks Giardia fructose-bisphosphate aldolase activity. A8B2U2. purified Giardia FBPA. Potency, µM (titrated, usually from 59.6 µM), most hits filed as inhibitors. hit rate 0.71% among 290,000; note: nearly all actives have a fitted effect of over 55% in size
Target sequence (A8B2U2 whole entry, looked up): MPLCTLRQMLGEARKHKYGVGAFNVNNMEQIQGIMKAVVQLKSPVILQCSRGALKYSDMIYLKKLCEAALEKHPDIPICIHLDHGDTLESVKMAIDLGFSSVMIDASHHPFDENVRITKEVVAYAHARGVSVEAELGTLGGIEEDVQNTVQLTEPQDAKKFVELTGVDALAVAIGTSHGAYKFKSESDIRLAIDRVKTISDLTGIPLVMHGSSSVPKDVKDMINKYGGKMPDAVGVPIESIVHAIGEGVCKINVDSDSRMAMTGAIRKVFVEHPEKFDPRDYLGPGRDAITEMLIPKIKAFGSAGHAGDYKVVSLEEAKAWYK
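40 nM FBPA preincubated 10 min at RT with compound (up to 57.5 uM final), then substrate plus GAPDH/TPI/NAD/arsenate coupling and diaphorase/resazurin added. Fluorescence read after 20 min at RT, 525/598 nm.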
Shiga inhibitor – inhibitors of Shiga toxin in Vero cells; Vero cells, Shiga toxin protein synthesis inhibition reporter; hit rate 9.2% among 290,000; inhibition, % at 38.7 µM; in the data active = inhibition mostly above about 28%, no sharp cut-off; inactive = mostly below about 43%
Cycloheximide cs – counter-screen for Shiga toxin inhibitors: cycloheximide protein synthesis inhibition; cell reporter, cycloheximide protein synthesis inhibition counterscreen; max response, %; hit rate 12% among 300,000; AID 2314; in the data active = max response mostly above about 13%, no sharp cut-off; inactive = mostly below about 14%; note: read at 38.3 µM for the half of the compounds with a filed dose
NS1 function inh – influenza NS1 inhibition. Potency, µM (titrated, usually from 46.1 µM). hit rate 0.4% among 270,000. AID 2326; calls by dose curve; note: actives are rising curves; nearly all actives have a fitted effect of over 50% in size
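Growth recovery, yeast-based: influenza A NS1 expressed in S. cerevisiae causes slow growth, and suppressors are detected by OD600. The parent strain without NS1 is used as positive control.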
Pf growth 96h – P. falciparum growth inhibition at 96 hours; Potency, µM (highest dose often 28.7 µM), hits mostly inhibitors; AID 504834; P. falciparum luciferase reporter growth, 96 h; hit rate 6.9% among 320,000
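Parasite growth measured via integrated firefly luciferase reporter in P. falciparum. Infected erythrocytes at 2% hematocrit, 0.05% parasitemia final were treated 96 hours at 37 C under 5% CO2, and luminescence was read.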
Pf growth 48h – inhibits P. falciparum growth in the first generation, 48 h; P. falciparum luciferase growth in erythrocytes, 48 h; Potency, µM (titrated, usually from 28.7 µM), hits mostly inhibitors; hit rate 5.9% among 310,000; AID 504832
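Luciferase-expressing parasites in RBCs, 2% Hct / 0.1% parasitemia final; RPMI 1640 + 0.5% Albumax; 37 C, 5% CO2, one generation; luminescence read-out, lower signal = inhibition.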
Numbers stand for hits; - = inactive; ? = inconclusive; . = not tested or not shown; + = active, no number; [ ] = another dose, or the depositor's remark. Unless noted, calls come from the whole dose curve; as a rule, active = well fitted curve in the direction sought with a large enough effect; inconclusive = small, poorly fitted or top-dose-only effect, or another doubt; inactive = no such curve, though single readings can be large; an effect the other way counts as inactive or inconclusive.

SMILES	FBPA Giardia inh	Shiga inhibitor	Cycloheximide cs	NS1 function inh	Pf growth 96h	Pf growth 48h
Cc1ccc(OCc2ccc(C(=O)O)o2)cc1C	-	69	71	-	?	-
CC(C)(C)c1ccc(O)c(CN2CCN(c3ccccc3)CC2)c1	-	-	-	-	-	2.08µM
Nc1ccc2nc(SCC(=O)N3CCOCC3)sc2c1	-	71	31	-	-	-
CCOc1ccc(N(CC(=O)NCc2ccccc2)S(C)(=O)=O)cc1	-	68.1	26.3	-	-	-
CCCC(=O)Nc1ccc(NC(=O)c2cccs2)cn1	-	98	19	-	.	-
COc1ccc(Nc2nc(N)nc(CSC(=S)N3CCCCC3C)n2)cc1 (stereo not drawn)	-	65	28	-	?	-
CCN(CC(=O)N1CCOCC1)S(=O)(=O)c1ccc(Cl)cc1	.	-	-	-	-	-
CCOC(=O)N1CCC(NC(=O)CC2C(=O)NCCN2Cc2ccccc2)CC1 (stereo not drawn)	.	-	-	-	9.28µM	-
C=C(C(=O)O)C1CCC2(C)CCCC(C)(O)C2C1 (stereo not drawn)	-	-	-	-	-	-
Cc1ccc2nc(NC(=O)C3CCCN(S(=O)(=O)c4cnc[nH]4)C3)sc2c1 (stereo not drawn)	-	+	43.3	?	?	-
COc1ccc(CC(=O)NNC(=O)c2ccc(NC(C)=O)cc2)cc1	-	-	-	-	-	-
COc1ccc(-c2nnc(NC(=O)C3CCCO3)s2)cc1 (stereo not drawn)	-	130	38	-	-	-
CCCc1ccc2oc(C(=O)N3CCC(N4CCCC(O)C4)CC3)c(C)c2c1 (stereo not drawn)	.	-	-	-	-	?
O=C(Nc1ccc(NC(=O)c2cccs2)cn1)c1ccccc1	-	87	60	.	-	-
CNc1nc(N/N=C/c2cc3c(cc2[N+](=O)[O-])OCO3)nc(Nc2ccccc2)n1	-	-	-	.	-	2.6µM
O=C(N1CCOCC1)N1CCN(C(=O)N(c2ccccc2)c2ccccc2)CC1	-	-	-	-	.	.
CC(=O)N(CCC(Cc1ccccc1)c1ccc2c(c1)OCO2)Cc1ccc(Cl)cc1 (stereo not drawn)	-	-	-	-	8.28µM	9.28µM
CCCN(Cc1ccc(N(CC)CC)cc1)CC1CC1	-	-	-	-	1.47µM	11.7µM
COc1ccc(C(=O)COC(=O)c2cnc(C)cn2)c(OC)c1	.	.	.	.	-	-
O=C(CCN1C(=O)C2C3CCC(C3)C2C1=O)Nc1ccc(Br)cc1 (stereo not drawn)	-	-	12	-	-	-
CCN1C(=O)c2ccc(C(=O)NCc3ccc4c(c3)OCO4)cc2C1=O	-	-	-	-	-	-
CCc1nnc(NC(=O)c2ccc(S(=O)(=O)N3CCCc4ccccc43)cc2)o1	?	-	-	-	.	7.38µM
O=C(N/N=C/c1ccc2cccnc2c1)c1ccco1	-	71.6	-	.	-	-
c1ccc(OCC2CCNCC2)nc1	?	-	-	-	?	-
COc1ccc(-c2nc3c(c(=O)[nH]c(=O)n3Cc3ccccc3)n2CCO)cc1	-	-	-	-	-	-
SMILES	FBPA Giardia inh	Shiga inhibitor	Cycloheximide cs	NS1 function inh	Pf growth 96h	Pf growth 48h
O=C(O)c1cc(NN=Nc2ccc(Br)cc2)cc([N+](=O)[O-])c1	-	-	-	-	?	-
OCCSc1ncnc2c1oc1ccccc12	-	63	22	-	?	-
Cc1cc(C(=O)N/N=C/c2cccnc2)c2ccccc2n1	-	-	-	-	-	-
N#Cc1cccc(-c2nc(NCc3cccs3)c3ccccc3n2)c1	-	.	.	.	.	.
COc1ccc(CN2CCN(C(=O)c3ccc(S(=O)(=O)NCc4ccco4)cc3)CC2)cc1	.	.	.	.	-	?
Cc1noc(C)c1S(=O)(=O)Nc1ccc(O)c2c(=O)cc(-c3ccccc3Cl)oc12	-	-	-	-	-	-
c1ccc2oc(SCc3cn4ccsc4n3)nc2c1	?	119	50	-	?	-
CC(=O)Nc1nnc(SCC(=O)N2C(C)CCCC2C)s1 (stereo not drawn)	-	-	-	-	12µM	-
O=C(CCCn1c(SCc2ccccc2F)nc2ccccc2c1=O)NCC1CCCO1 (stereo not drawn)	-	-	-	.	-	6.6µM
Cc1ccc(Nc2nnc(SCC(=O)Nc3cccc(S(=O)(=O)N4CCCCC4)c3)s2)cc1	-	-	53	-	?	-
COc1ccc(N2CCN(C(=O)CNC(=O)c3ccco3)CC2)cc1	.	-	-	-	?	-
CCn1cc(Cl)c(C(=O)Nc2cc(C(=O)OC)cc(C(=O)OC)c2)n1	-	-	-	-	?	-
Cc1cc(Cl)ccc1OCCCC(=O)NNC(=O)c1ccccc1O	.	.	.	.	-	-
COc1ccc(N2CCN(C(=O)CCC(=O)N3Cc4ccccc4Oc4ncccc43)CC2)cc1	-	-	-	-	?	?
COc1ccc(C(=O)NN=C2CCCC2)cc1OC	-	-	-	-	?	-
COc1ccccc1NC(=O)CN(Cc1ccco1)C(=O)c1cc2ccccc2o1	-	-	-	.	-	-
CC(=O)N1CCN(c2ccc(NC(=O)c3cc(Cl)ccc3Cl)cc2)CC1	-	.	-	-	-	-
O=C(Nc1ccc(N2CCOCC2)cc1)c1cccc(S(=O)(=O)N2CCCC2)c1	-	-	-	-	-	-
Cc1c(CC(=O)O)c(=O)oc2c(C)c(OCc3ccc(F)cc3F)ccc12	-	-	-	-	-	-[0.00184 µM]
COc1ccc(-c2c(-c3ccc(OC)c(C)c3O)n[nH]c2C)cc1	-	-	-	-	12µM	-
CCc1ccc2nc(N3CCN(C(=O)C(C)(C)C)CC3)sc2c1	.	55.5	23.2	-	?	-
CCCS(=O)(=O)c1c(S(=O)(=O)CCC)c2c3ccccc3ccn2c1C(=O)OC	-	-	-	-	-	11.7µM
Cc1sc2ncnc(Sc3ccccc3C(=O)Nc3ccc(Br)cc3)c2c1C	-	51.3	28.8	?	6.57µM	9.28µM
Cc1ccc(S(=O)(=O)CC(=O)N2CCN(c3ccc(F)cc3)CC2)cc1	.	-	-	-	?	-
CC(=C/C(=O)O)/C=C/c1ccc(Cl)o1	-	78	50	-	-	-
SMILES	FBPA Giardia inh	Shiga inhibitor	Cycloheximide cs	NS1 function inh	Pf growth 96h	Pf growth 48h
COc1ccc(NC(=O)c2cc3ccc(O)cc3o/c2=N\O)cc1	-	-	15.3	-	-	-
CN(C)Cc1ccccc1-c1ccc2ncnc(NC3CC3)c2c1	-	.	.	.	.	.
COc1ccccc1N(Cc1ccccc1)S(=O)(=O)c1cccc(C(=O)NC2CC(C)(C)NC(C)(C)C2)c1	.	.	.	.	4.7µM	5.9µM
Nc1nnc(-c2ccc(F)cc2)s1	-	-	-	-	-	-
Cc1ccccc1Nc1nnc(-c2ccc(C(=O)NCCO)cc2)c2ccccc12	-	-	-	-	-	-
Cc1cccc(NC(=O)CSCC(=O)Nc2cc(Cl)ccc2N2CCOCC2)c1	.	.	.	.	?	11.7µM
Cc1ccc(C)c(-c2csc(NC(=O)c3cnccn3)n2)c1	-	-	-	.	12µM	?
CCCCC(=O)Nc1nc(C)c(-c2csc(Nc3ccccc3OC)n2)s1	-	-	-	-	?	?
COc1ccc(CNC(=O)CN(C)S(=O)(=O)c2ccc(Br)s2)cc1	-	-	23	-	-	-
